High-throughput results: PubChem, several laboratories
Platelet DG rel: platelet dense granule release activity; hit rate 0.22% among 300,000; inhibition, %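 (compounds screened at 7.5 µM in platelet-rich plasma)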; human platelet-rich plasma, SFLLRN dense granule ATP release, luminescence;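 active = mean replicate score, as percent of positive control, at or above 50; inconclusive = mean below 50 but at least one replicate at or above 50; inactive = mean and every replicate below 50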
HIF act: HIF pathway transcriptional activation. U2OS HRE-luciferase reporter, luminescence; normalized: DMSO 0%, desferrioxamine 100%. activation, % at 7.5 µM (by protocol). hit rate 0.32% among 300,000;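 active = mean activation of at least 10% of the iron chelator positive control signal, with at least half of replicates also reaching 10%; inconclusive = mean and replicate majority disagree about reaching 10%; inactive = mean and most replicates under 10%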
pCIP destab: lowers stability of the mouse p/CIP coactivator protein | F442A p/CIP-EGFP cells, EGFP fluorescence, 16 h | decrease of EGFP signal, % at 10 µM | hit rate 0.01% among 290,000 | AID 1984;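 active = EGFP signal decrease of at least 30% at 10 µM or well 3 SD below plate mean, unless failing retest; inactive = the rest, including hits failing retest or dose response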
Target sequence (Q05BA5 1-1403): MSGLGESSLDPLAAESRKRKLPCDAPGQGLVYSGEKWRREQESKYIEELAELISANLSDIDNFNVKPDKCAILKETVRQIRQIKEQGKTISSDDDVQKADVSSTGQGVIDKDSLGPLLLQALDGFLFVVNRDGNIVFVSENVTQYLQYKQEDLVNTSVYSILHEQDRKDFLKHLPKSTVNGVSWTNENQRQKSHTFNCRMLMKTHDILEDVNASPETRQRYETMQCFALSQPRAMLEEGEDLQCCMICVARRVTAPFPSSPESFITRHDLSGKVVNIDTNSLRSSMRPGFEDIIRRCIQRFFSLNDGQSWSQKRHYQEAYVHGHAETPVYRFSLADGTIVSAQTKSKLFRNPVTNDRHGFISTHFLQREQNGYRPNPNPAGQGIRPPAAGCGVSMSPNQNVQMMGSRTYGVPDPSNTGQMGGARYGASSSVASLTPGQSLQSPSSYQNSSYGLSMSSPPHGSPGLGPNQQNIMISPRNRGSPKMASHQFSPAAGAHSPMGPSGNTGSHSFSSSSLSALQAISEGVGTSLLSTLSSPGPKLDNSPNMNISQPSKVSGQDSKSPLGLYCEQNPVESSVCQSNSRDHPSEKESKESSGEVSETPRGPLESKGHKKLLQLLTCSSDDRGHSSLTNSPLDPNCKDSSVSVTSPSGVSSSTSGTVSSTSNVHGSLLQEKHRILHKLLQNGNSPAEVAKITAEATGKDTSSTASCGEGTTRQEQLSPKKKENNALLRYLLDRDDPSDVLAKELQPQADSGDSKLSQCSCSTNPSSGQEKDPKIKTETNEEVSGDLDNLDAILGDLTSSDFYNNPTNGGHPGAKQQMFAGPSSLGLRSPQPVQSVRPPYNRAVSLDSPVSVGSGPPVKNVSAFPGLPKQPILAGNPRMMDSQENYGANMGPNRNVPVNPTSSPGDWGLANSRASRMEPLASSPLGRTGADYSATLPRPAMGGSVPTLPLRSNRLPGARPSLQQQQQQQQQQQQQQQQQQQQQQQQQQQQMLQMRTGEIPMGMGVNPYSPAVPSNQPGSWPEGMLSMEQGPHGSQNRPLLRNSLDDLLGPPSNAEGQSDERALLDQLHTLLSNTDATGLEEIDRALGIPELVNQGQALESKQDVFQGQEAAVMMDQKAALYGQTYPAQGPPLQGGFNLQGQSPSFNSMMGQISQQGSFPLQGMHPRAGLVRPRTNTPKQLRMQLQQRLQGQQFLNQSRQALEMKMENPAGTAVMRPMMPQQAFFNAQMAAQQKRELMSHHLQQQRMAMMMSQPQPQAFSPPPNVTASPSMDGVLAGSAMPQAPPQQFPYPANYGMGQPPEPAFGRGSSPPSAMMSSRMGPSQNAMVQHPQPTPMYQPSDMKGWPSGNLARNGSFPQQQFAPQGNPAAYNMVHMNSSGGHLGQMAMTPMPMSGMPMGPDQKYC
PolyA inh: blocks polyadenylation in yeast reporter cells; activity score, % at 12 µM; hit rate 0.02% among 300,000; S. cerevisiae SKY197-pL101 polyadenylation reporter, beta-gal luminescence; efflux-impaired pdr1/pdr3 knockout yeast; score 100 = 6 SD above DMSO; AID 1875;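 active = lowest replicate activity score at least 50, where 100 means six control SD above control mean; inconclusive = lowest score under 50 but half or more replicates reach 50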;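 note: yeast exposed to compound for 9 h at 30 °C; higher score means more reporter readthrough which indicates perturbed polyadenylation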
AHR activator: human AHR activation; P35869; AHR-responsive luciferase reporter cells, luminescence; activation, % at 5 µM; hit rate 2.5% among 320,000; in the data active = activation above about 47%;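 note: 0% = vehicle wells and 100% = reference agonist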
AHR act confirm: human AHR activation, confirmation. shares compounds with AHR activator. human cells, AHR-responsive luciferase reporter, luminescence. activation, % at 9 µM. hit rate 87% among 2,300. AID 2845; in the data active = activation above about 49%;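 note: HepG2 hepatoma cells carrying a DRE-driven firefly luciferase reporter; 0% = vehicle wells and 100% = reference agonist wells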
PXR counter: PXR activation, counter-screen for AHR activators; shares compounds with AHR activator; cell-based PXR reporter, luciferase luminescence; activation, % at 11.6 µM; hit rate 88% among 2,300; in the data active = activation above about 11%;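 note: human hepatoma DPX-2 cells expressing full-length human PXR; 0% = DMSO and 100% = reference agonist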
An asterisk follows results filed as active; ? = inconclusive; . = not tested or not shown. An excerpt weighted towards active compounds, which were near 2.8% of everything screened.

SMILES	Platelet DG rel	HIF act	pCIP destab	PolyA inh	AHR activator	AHR act confirm	PXR counter
COc1cc(NC(=O)c2ccccc2)c(OC)cc1NC(=O)CN1CCCCC1	-1.0	3.2	-14.5	-8.6	82.6*	96.1*	22.8*
CC(=O)Nc1ccc(S(=O)(=O)Nc2nc3ccccc3nc2N2CCCCCC2)cc1	-4.5	-0.5	7.2	-5.0	-1.8	.	.
Nc1nc(COc2ccccc2C=O)nc(Nc2ccccc2)n1	3.3	3.8	0.2	0.6	8.6	.	.
COc1ccc(CC(=O)NCC(C)(C)N2CCOCC2)cc1	0.7	0.0	-14.7	3.0	1.1	.	.
COc1ccc(OC)c(NC(=O)COC(=O)CCc2nc3ccccc3c(=O)[nH]2)c1	.	.	.	.	3.1	.	.
CCN(CC)S(=O)(=O)c1cccc(C(=O)NC(C)C(c2cccs2)N2CCCC2)c1 (stereo unspecified)	-4.4	-0.6	-1.2	-5.8	-2.9	.	.
N#Cc1c(NC(=S)NC(=O)c2ccccc2)sc2c1CCC2	-0.3	3.6	-5.1	-12.4	25.6	.	.
CC1=NN(c2ccccc2)C(=O)/C1=C\c1c(C)[nH]n(-c2ccccc2)c1=O	-1.6	0.2	-3.9	-4.1	9.7	.	.
COc1cc(NC(=O)C/C(C)=N/NC(=O)C(=O)NC2CCCCC2)c(OC)cc1Cl	8.3	1.0	6.1	-14.5	96.6*	11.1	9.7
O=C(NNC(=S)NC(=O)c1ccccc1)c1cccnc1	-7.0	0.6	2.4	19.0	3.8	.	.
CN(CC(=O)Nc1ccccc1N1CCCC1)S(=O)(=O)c1ccc(F)cc1	0.2	0.0	.	-5.5	4.0	.	.
CN(C)c1ccc(Nc2nc(-c3cccnc3)cs2)cc1	18.5	1.2	-3.4	9.0	89.6*	62.5*	27.2*
COc1cccc(/C=C/c2ccc3cccc(O)c3n2)c1	10.2	2.6	-14.8	-20.9	83.1*	120.2*	21.7*
COc1cc(NC(=O)C/C(C)=N/NC(=O)c2ccccn2)c(OC)cc1Cl	0.9	4.0	-2.4	-18.4	113.5*	70.2*	13.6*
C(=N\Nc1nc(-c2ccccn2)nc2ccccc12)/c1ccccc1	0.3	6.1	-9.3	-6.6	-4.7	.	.
COc1cc(C2Nc3ccccc3C(=O)N2c2ccc(Cl)cc2)c(Cl)cc1OCC(=O)O (stereo unspecified)	2.1	5.1	4.8	-6.0	115.9*	88.6*	15.2*
O=C(Nc1ccc(Cl)cc1F)c1ccccc1Br	0.9	3.0	-1.6	-9.2	9.5	.	.
COC(=O)c1c(NC(=O)c2cccnc2)sc(C(=O)N(C)C)c1C	7.6	0.8	-13.0	2.6	15.9	.	.
NS(=O)(=O)c1ccc(N/C=C\C(=O)c2ccc(F)cc2)cc1	26.2	1.8	8.0	-9.8	11.0	.	.
NC(=O)COC(=O)c1ccccc1OCc1ccccc1Cl	3.4	-1.6	15.3	.	0.3	.	.
CN(C)c1ccc(Nc2nc(N)c([N+](=O)[O-])c(N3CCOCC3)n2)cc1	-0.5	0.0	-0.4	-8.0	82.2*	68.2*	38.5*
Cc1ccc(S(=O)(=O)NCc2ccc(C(=O)NC3CCC(O)CC3)cc2)cc1C (stereo unspecified)	.	.	.	.	1.1	.	.
O=C(N/N=C/c1c[nH]c2ccccc12)c1cc(-c2cccc3ccccc23)n[nH]1	2.9	3.4	2.6	6.7	91.8*	18.1	5.5
CNC(=O)c1c(NC(=O)c2nc3ccccc3s2)sc2c1CCC2	11.0	4.8	-10.4	8.5	111.8*	78.8*	28.6*
CCOC(=O)c1cn(Cc2ccccc2)c(C(=O)OC(C)(C)C)c1O	-0.4	-0.4	.	-7.4	0.5	.	.
SMILES	Platelet DG rel	HIF act	pCIP destab	PolyA inh	AHR activator	AHR act confirm	PXR counter
CCOC(=O)c1[nH]cnc1C(=O)Nc1cccc(OC)c1	-4.5	0.0	-11.3	17.0	2.5	.	.
CC12C(=O)N(c3ccc(OC(=O)c4ccco4)cc3)C(=O)C1C1c3ccccc3C2c2ccccc21 (stereo unspecified)	1.3	0.3	4.1	17.2	2.3	.	.
CCn1c2ccccc2c2cc(NC(=O)CSc3nnc(C4CC4)n3Cc3ccco3)ccc21	10.8	0.2	-12.1	-2.1	111.6*	56.1*	171.2*
CCOCCCNC(=O)CCn1nc(-c2ccc(Cl)cc2)ccc1=O	-1.3	0.0	-1.0	21.5	4.1	.	.
Cc1ccc(C)c(NC(=O)COC(=O)COc2cccc3c2OC(C)(C)C3)c1	-4.4	0.2	.	8.5	-0.1	.	.
O=C(Cc1c(Cl)cccc1Cl)OCC(=O)N1CCN(C(=O)c2ccco2)CC1	-0.3	-0.3	5.5	-0.6	-2.2	.	.
C/C(=N\NC(=O)c1c[nH]c2ccccc12)c1ccc(C)o1	7.7	0.5	0.6	5.3	82.1*	119.5*	17.2*
Cc1ccc(CSc2nnc(-c3ccncc3)n2C)cc1	-4.0	0.5	-6.8	-18.3	-14.2	.	.
O=C1NC2=C(C(=O)CCC2)C(c2cccc([N+](=O)[O-])c2)N1 (stereo unspecified)	-5.5	0.9	2.4	-6.4	.	.	.
N#CCC(=O)Nc1ccc(C(=O)OCC(=O)NC2CCCc3ccccc32)cc1 (stereo unspecified)	.	.	.	.	1.2	.	.
COC(=O)c1ccc(NC(=O)c2ccccc2C(=O)Nc2ccc(C(=O)OC)cc2)cc1	0.1	-0.2	.	9.2	-2.5	.	.
C/C(=N\NC(=O)CSc1nc(C)cc(C)n1)c1cccs1	-5.4	-0.1	6.7	-0.8	110.3*	98.0*	50.2*
O=C(c1ccc(S(=O)(=O)N2CCCC2)cc1)N(c1ccc(F)cc1)C1C=CS(=O)(=O)C1 (stereo unspecified)	4.7	-0.2	-14.1	13.0	-1.2	.	.
C=CCNc1nc(=S)[nH]c2cc(OC)c(OC)cc12	1.4	0.0	8.2	18.6	104.3*	74.7*	13.1*
CC(OC(=O)c1cc(O)c2ccccc2c1O)C(=O)Nc1ccc(C(N)=O)cc1 (stereo unspecified)	3.2	-1.1	.	1.4	102.8*	78.4*	19.0*
COc1ccc(-c2cc3nc(C)cc(-c4ccc(OC)cc4)n3n2)cc1	-8.3	-2.2	6.4	-5.8	23.8	.	.
Cc1ccc(C(=O)Nc2ccc3c(c2)OCO3)cc1Cl	23.2	1.4	-13.3	-1.0	93.7*	118.0*	38.0*
COc1ccc(N2CCN(c3cc(C)c4ccc(C)cc4n3)CC2)cc1	-2.0	0.5	6.2	-2.6	100.3*	109.7*	18.1*
Cc1ccsc1C1NC(=O)c2c(sc3c2CCN(C)C3)N1 (stereo unspecified)	-55.3	0.1	-36.2	9.8	91.7*	53.6*	16.8*
Cc1ccc(C)c(Nc2nc(N)c3ccccc3n2)c1	13.6	1.7	-3.0	25.2	10.5	.	.
O=C(NCCN1CCOCC1)c1cc(-c2ccccc2)on1	-4.6	5.9	2.0	-10.1	12.4	.	.
